Where “and” joins values, the source holds several entries; their conditions need not be identical. Identical values can stand only once. The campaign covered roughly 350,000 compounds. About 180 (0.051%) were called active.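 Rule for the calls: active = mean replicate inhibition above about 25%, with every replicate also reaching it (limit read from the data, passing the limit was not always enough); inconclusive = only one of those two criteria met; inactive = neither criterion met.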 The sample as a whole holds a higher share of actives than the screen did. Where a structure was tested more than once in an assay, its records may differ in their call.
Each compound was assayed against Protein disulfide-isomerase A6 (Homo sapiens) (UniProt Q15084) (assay: ERp5 (PDIA6) reductase activity blockers – biochemical, turbidity, absorbance 650 nm, single point, primary screen (AID 651711)). Conditions: ERp5 insulin aggregation, 90 min, at 9.99 µM, stronger effect = higher value.
Protein disulfide-isomerase A6 (Homo sapiens), sequence (Q15084 whole entry, looked up): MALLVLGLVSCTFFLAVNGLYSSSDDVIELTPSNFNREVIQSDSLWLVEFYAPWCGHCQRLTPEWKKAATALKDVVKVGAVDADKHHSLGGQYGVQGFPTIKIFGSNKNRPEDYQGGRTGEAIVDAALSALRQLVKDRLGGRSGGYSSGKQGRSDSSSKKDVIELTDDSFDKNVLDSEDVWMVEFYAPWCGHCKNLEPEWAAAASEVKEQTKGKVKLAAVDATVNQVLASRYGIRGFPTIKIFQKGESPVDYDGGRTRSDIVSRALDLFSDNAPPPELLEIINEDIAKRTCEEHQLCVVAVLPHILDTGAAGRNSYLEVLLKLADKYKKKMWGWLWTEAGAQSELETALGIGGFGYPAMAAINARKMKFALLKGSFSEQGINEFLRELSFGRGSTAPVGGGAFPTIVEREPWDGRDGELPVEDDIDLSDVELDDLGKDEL

inhibition, -7.22% (inactive) and 27.4% (active):
Cc1cccc(S(=O)(=O)N(C)C[C@H]2OCc3cnnn3CCCC(=O)N([C@@H](C)CO)C[C@H]2C)c1

inhibition, active:
C[C@@H]1CN([C@H](C)CO)C(=O)Cc2cc(NC(=O)Nc3cccc4ccccc34)ccc2O[C@@H]1CN(C)Cc1ccc(C(F)(F)F)cc1 60%

inhibition, inactive:
N#C[C@@H]1[C@H](c2ccccc2-c2ccccc2F)[C@@H](CO)N1C(=O)c1ccccn1 -2.07%
COCC(=O)Nc1ccc2c(c1)[C@@H]1C[C@H](CC(=O)NCc3ccc(-c4ccccc4)cc3)O[C@H](CO)[C@@H]1O2 -0.847%
Cc1ccccc1C(=O)N[C@H](C(=O)N1CCC[C@H]1C(=O)NCc1ccccc1)C(C)C 5.11%
C[C@@H]1CN([C@@H](C)CO)C(=O)Cc2cc(NC(=O)Nc3cccc4ccccc34)ccc2O[C@@H]1CN(C)CC1CCCCC1 3.82%
CCCC#Cc1cnc2c(c1)C(=O)N([C@H](C)CO)C[C@@H](C)[C@@H](CN(C)C(=O)C1CCOCC1)O2 2.67%
O=C(N[C@@H]1CC[C@@H](CC(=O)N2CCc3ccccc3C2)O[C@H]1CO)C1CCC1 -0.402%
O=C1CN(Cc2ccc(F)cc2)C[C@H]2[C@@H](c3ccc(Br)cc3)[C@H](CO)N12 4.49%
O=C(c1cccc(F)c1)N1CC[C@@H]2[C@@H](CO)Nc3ccc(C#Cc4cccc(F)c4)cc3[C@@H]21 -3.07%
C[C@@H]1CN([C@H](C)CO)S(=O)(=O)c2ccc(-c3ccncc3)cc2O[C@H]1CN(C)S(=O)(=O)c1ccccc1F -3.02%
Cc1cccc(S(=O)(=O)N(C)C[C@@H]2OCc3cnnn3CCCC(=O)N([C@H](C)CO)C[C@@H]2C)c1 -3.09% and 0.225% and -3.77%
Cc1[nH]c2ccccc2c1CC(=O)Nc1ccc(Nc2cccnc2)c(-c2cccc(Cl)c2)c1 -5.11%
CO[C@@H]1CN(C)C(=O)c2cc(NS(=O)(=O)CC(F)(F)F)ccc2OC[C@H](C)N(C)C[C@H]1C 1.29%
C[C@@H]1CN([C@@H](C)CO)S(=O)(=O)c2ccc(C#CC(C)(C)O)cc2O[C@H]1CN(C)C(=O)CN(C)C -0.244%
CO[C@@H](CN(C)C(=O)c1cnccn1)[C@@H](C)CN([C@@H](C)CO)S(=O)(=O)c1ccc(Cl)cc1 0.364%
COc1ccc(CCN2C(=O)[C@@]3(Cc4ccccc42)c2ccccc2C(=O)N(Cc2ccccc2C(F)(F)F)[C@H]3c2ccc(CO)cc2)cc1 4.71%
CN(C)C(=O)C[C@@H]1C=C[C@H](NC(=O)Nc2cccc(F)c2)[C@H](CO)O1 0.18%
CC(C)NC(=O)N(C)C[C@H]1Oc2c(NC(=O)Nc3ccc(F)cc3)cccc2C(=O)N([C@@H](C)CO)C[C@@H]1C 0.87%
CCCNC(=O)C[C@H]1C[C@H]2c3cc(NC(=O)COC)ccc3O[C@H]2[C@H](CO)O1 2.76%
C[C@H](CO)N1C[C@H](C)[C@H](CN(C)Cc2ccc(Oc3ccccc3)cc2)Oc2c(NC(=O)CCCCCC(=O)Nc3ccccc3N)cccc2C1=O 1.76%
COc1ccccc1S(=O)(=O)N1C[C@@H](O)COC[C@H]2O[C@H](CC(=O)O)CC[C@@H]21 -5.9%
CN1C(=O)c2cc(NC(=O)C3CCCC3)ccc2OC[C@@H]2O[C@@H](CC(=O)NCCc3ccncc3)CC[C@@H]21 -3.7%
CCN1C(=O)N[C@@H]2C[C@H](C(=O)N3CCCC3)[C@H](C)[C@H](c3ccccc3)C[C@@H]21 0.542%
CC(C)NC(=O)N[C@H]1CC[C@H](CC(=O)N2CCCCC2)O[C@@H]1CO 3.34%
C[C@@H]1CCCCO[C@H](CN(C)S(=O)(=O)c2ccc(Cl)cc2)[C@@H](C)CN([C@H](C)CO)C(=O)c2cc(NC(=O)Nc3ccc4c(c3)OCO4)ccc2O1 0.772%
O=C(Nc1cccc(F)c1)N1CC(=O)N2[C@H](C1)[C@H](c1ccc(-c3ccccc3F)cc1)[C@@H]2CO -0.993%
COc1ccc(S(=O)(=O)N(C)C[C@H]2Oc3ccc(N(C)C)cc3C(=O)N([C@@H](C)CO)C[C@@H]2C)cc1 -9.71%
C[C@H]1CN([C@@H](C)CO)C(=O)Cc2cc(NS(=O)(=O)c3cccs3)ccc2O[C@@H]1CN(C)Cc1ccc(Oc2ccccc2)cc1 0.293%
O=C(C[C@H]1CC[C@@H]2[C@H](COC[C@H](O)CN2Cc2ccccc2F)O1)NC1CCC1 -3.28%
CO[C@H]1CN(C)C(=O)c2ccc(NC(=O)C3CCC3)cc2OC[C@@H](C)N(Cc2ccccn2)C[C@H]1C -2.1%
C/C=C/c1ccc2c(c1)O[C@H](CN(C)C(=O)Cc1ccccn1)[C@H](C)CN([C@H](C)CO)S2(=O)=O -3.16%
CCCNC(=O)N(C)C[C@H]1Oc2cc(C#C[C@@H](C)O)ccc2S(=O)(=O)N([C@H](C)CO)C[C@H]1C -12.1%
COCC(=O)Nc1ccc2c(c1)C(=O)N(C)[C@@H]1CC[C@H](CC(=O)NCC3CC3)O[C@@H]1CO2 7.57%
COc1ccc(S(=O)(=O)Nc2ccc3c(c2)CC(=O)N([C@H](C)CO)C[C@@H](C)[C@@H](CN(C)C(=O)Nc2cccc4ccccc24)O3)cc1 11.8%
Cc1cccc(-c2ccccc2[C@@H]2[C@H](C#N)N(c3ncc(-c4ccccc4)s3)[C@H]2CO)c1 5.5%
COC(=O)CNC(=O)c1ccccc1[N+](=O)[O-] -6.79%
COc1ccc2c3c(n(C)c2c1)[C@@H](CO)N(C(=O)CN1CCOCC1)CC31CN(C(=O)CC2CC2)C1 -0.576%
COCC(=O)N[C@@H]1C=C[C@@H](CC(=O)N2CCCCC2)O[C@@H]1CO -2.02%
COCC(=O)N[C@@H]1C[C@@H]2O[C@@H](CO)CC[C@@H]2O[C@@H]1CCc1ccc(-c2ccccc2)cc1 -0.551%

Reference: PubChem BioAssay AID651711 (Broad Institute, 2012)
